Source: PubChem BioAssay (Tox21)
Records with an inconclusive call do not appear. The source made the active and inactive calls. Unless noted, the call rests on the fitted dose curve; in most records, active means well fitted curve in the direction sought with a large enough effect in the repeat runs; inconclusive means weak or mixed curves; inactive means no such curve, though single readings can be large; an effect the other way counts as inactive or inconclusive.

What was measured:
[1] = qHTS assay to identify aromatase inhibitors - cell viability counter screen (AID 743084);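 further: cells stimulated with testosterone during compound exposure; nearly all actives have a fitted effect of over 55% in size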
[2] = biological target: Aryl hydrocarbon receptor (Homo sapiens) (UniProt P35869); assay: qHTS assay to identify small molecule that activate the aryl hydrocarbon receptor (AhR) signaling pathway (AID 743085);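 further: HG2L7.5c1 human HepG2 liver cells with stably integrated DRE-driven firefly reporter; series mostly up to about 70 µM; nearly all actives have a fitted effect of over 15% in size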
Sequence of Aryl hydrocarbon receptor (Homo sapiens) (P35869 whole entry, looked up): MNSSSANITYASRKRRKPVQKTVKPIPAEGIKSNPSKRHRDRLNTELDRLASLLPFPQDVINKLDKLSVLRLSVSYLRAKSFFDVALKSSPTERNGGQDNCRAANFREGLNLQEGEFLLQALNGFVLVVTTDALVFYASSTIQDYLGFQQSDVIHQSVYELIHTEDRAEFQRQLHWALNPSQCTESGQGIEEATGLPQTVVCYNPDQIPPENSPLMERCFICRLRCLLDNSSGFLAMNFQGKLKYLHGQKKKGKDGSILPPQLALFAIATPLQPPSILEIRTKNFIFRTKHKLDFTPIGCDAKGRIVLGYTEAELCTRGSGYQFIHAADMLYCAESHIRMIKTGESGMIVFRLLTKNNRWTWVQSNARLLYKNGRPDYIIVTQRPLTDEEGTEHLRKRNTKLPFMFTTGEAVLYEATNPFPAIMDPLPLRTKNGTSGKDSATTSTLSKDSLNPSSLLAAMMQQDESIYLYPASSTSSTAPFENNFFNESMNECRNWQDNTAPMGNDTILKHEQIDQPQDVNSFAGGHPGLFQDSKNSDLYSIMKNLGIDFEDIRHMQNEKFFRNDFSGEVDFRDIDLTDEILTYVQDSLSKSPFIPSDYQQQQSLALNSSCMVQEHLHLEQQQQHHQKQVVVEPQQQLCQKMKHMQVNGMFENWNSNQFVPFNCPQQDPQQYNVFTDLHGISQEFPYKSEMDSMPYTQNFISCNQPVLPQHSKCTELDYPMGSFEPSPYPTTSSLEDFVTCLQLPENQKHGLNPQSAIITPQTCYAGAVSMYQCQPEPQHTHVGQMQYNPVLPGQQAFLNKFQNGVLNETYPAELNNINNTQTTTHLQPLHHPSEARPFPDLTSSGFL
Summary of the method: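 HepG2 cells (HG2L7.5c1) stably carrying a firefly luciferase reporter driven by 20 dioxin responsive elements were exposed to compound for 24 h at 37C after a 5 h settling period; luminescence rise (ONE-Glo) indicated activation.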

[3] = qHTS assay to identify small molecule that activate the aryl hydrocarbon receptor (AhR) signaling pathway - cell viability counter screen (AID 743086);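 further: HepG2 liver cells carrying the AhR DRE luciferase reporter; series mostly up to about 70 µM; nearly all actives have a fitted effect of over 45% in size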
Summary of the method: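 Cytotoxicity counter screen: CellTiter-Fluor signal (30 min, 37 C) in 4000 HepG2 cells/well carrying the DRE-luciferase reporter, following 24 h compound exposure at 37 C.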

[4] = biological target: Peroxisome proliferator-activated receptor gamma (Homo sapiens) (UniProt P37231); assay: qHTS assay to identify small molecule agonists of the peroxisome proliferator-activated receptor gamma (PPARg) signaling pathway (AID 743094; active means well fitted activation curve with a large enough effect in the signal ratio in the repeat runs, not every such curve was filed as active; the % refers to the signal ratio)
Sequence of Peroxisome proliferator-activated receptor gamma (Homo sapiens) (P37231 whole entry, looked up): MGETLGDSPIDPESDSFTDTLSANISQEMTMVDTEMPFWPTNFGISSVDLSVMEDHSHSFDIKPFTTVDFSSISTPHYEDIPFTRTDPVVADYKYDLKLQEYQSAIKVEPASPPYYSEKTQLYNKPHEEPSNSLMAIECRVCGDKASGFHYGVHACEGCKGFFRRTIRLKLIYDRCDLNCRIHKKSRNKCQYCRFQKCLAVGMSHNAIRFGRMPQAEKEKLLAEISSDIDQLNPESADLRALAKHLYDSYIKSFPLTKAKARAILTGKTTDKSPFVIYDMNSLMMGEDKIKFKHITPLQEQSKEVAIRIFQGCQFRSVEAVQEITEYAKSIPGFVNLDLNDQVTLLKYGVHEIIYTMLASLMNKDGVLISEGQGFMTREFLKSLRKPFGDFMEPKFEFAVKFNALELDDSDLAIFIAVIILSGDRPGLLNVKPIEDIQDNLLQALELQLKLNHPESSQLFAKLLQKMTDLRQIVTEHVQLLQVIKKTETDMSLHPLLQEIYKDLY
Summary of the method: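 Agonist activity was taken from a beta-lactamase reporter (FRET substrate, 1 h at room temperature) in HEK293H cells carrying a PPARg UAS-bla construct. Compounds in DMSO were incubated 17 h at 37C after a 5 h cell pre-incubation.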

[5] = qHTS assay to identify small molecule antagonists of the peroxisome proliferator-activated receptor gamma (PPARg) signaling pathway - cell viability counter screen (AID 743194); further: nearly all actives have a fitted effect of over 55% in size
Summary of the method: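 Viability was measured as CellTiter-Glo luminescence in GeneBLAzer PPARg UAS-bla HEK293H cells. These cells had been exposed 17 h at 37 C to compounds together with rosiglitazone at 50 nM final, with the beta-lactamase readout taken in the same wells.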

[6] = qHTS assay for small molecule agonists of the antioxidant response element (ARE) signaling pathway - cell viability counter screen (AID 743203; calls by dose curve; further: nearly all actives have a fitted effect of over 55% in size)
Summary of the method: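 Viability counter screen: CellTiter-Glo luminescence, read after 30 min at room temperature, in ARE-bla HepG2 wells. Compound exposure lasted 16 h at 37C/5% CO2, following a 5 h pre-incubation of the cells after plating.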

[7] = qHTS assay for small molecule activators of the heat shock response signaling pathway - cell viability counter screen (AID 743209); further: nearly all actives have a fitted effect of over 50% in size
Summary of the method: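 Cytotoxicity counter screen run in the same wells as the heat-shock bla reporter assay: HeLa HSE-bla cells, 5 h compound exposure at 37 C, viability read by CellTiter-Glo luminescence.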

[8] = qHTS assay for small molecule activators of the heat shock response signaling pathway (AID 743210; active means well fitted activation curve with a large enough effect in the signal ratio in the repeat runs, with a control signal flat, not every such curve was filed as active; the % refers to the signal ratio;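 further: HeLa cells with beta-lactamase reporter driven by heat shock elements; series mostly up to about 63 µM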)
Summary of the method: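 Fluorescence from a cleaved B/G FRET substrate (2.5 h, room temp) reports HSE-driven beta-lactamase in HeLa cells treated 5 h at 37 C with DMSO-dissolved compounds.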

[9] = qHTS assay to identify small molecule agonists of the peroxisome proliferator-activated receptor delta (PPARd) signaling pathway - cell viability counter screen (AID 743211); further: nearly all actives have a fitted effect of over 55% in size
Summary of the method: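 PPARd-bla HEK293H cells (UAS-beta-lactamase reporter) were treated with compounds for 17 h at 37 C. Viability was then read in the same wells by CellTiter-Glo luminescence after 30 min at room temperature.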

[10] = qHTS assay to identify small molecule antagonists of the peroxisome proliferator-activated receptor delta (PPARd) signaling pathway - cell viability counter screen (AID 743213); further: nearly all actives have a fitted effect of over 50% in size
Summary of the method: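 Cytotoxicity counter screen: CellTiter-Glo luminescence read 30 min after addition, in the same wells as the reporter assay. There, PPARd UAS-bla HEK293H cells (3000/well) were treated 17 h at 37 C with compound and 300 nM L165041.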

[11] = qHTS assay to identify small molecule antagonists of the farnesoid-X-receptor (FXR) signaling pathway - cell viability counter screen (AID 743221; active means well fitted cell-killing curve with a large enough effect in the repeat runs, not every such curve was filed as active; further: nearly all actives have a fitted effect of over 50% in size)
Summary of the method: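 FXR-UAS-bla HEK 293T cells were treated with test compounds plus chenodeoxycholic acid (50 uM final) for 16 h at 37 C. Cell viability in the same wells was then read as CellTiter-Glo luminescence after 30 min at room temperature.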

[12] = biological target: Peroxisome proliferator-activated receptor delta (Homo sapiens) (UniProt Q03181); assay: qHTS assay to identify small molecule antagonists of the peroxisome proliferator-activated receptor delta (PPARd) signaling pathway (AID 743215; active means well fitted inhibition curve with a large enough effect in the signal ratio in the repeat runs, not every such curve was filed as active; the % refers to the signal ratio;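 further: cells stimulated with agonist L165041 at 300 nM final during compound exposure; series mostly up to about 62 µM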)
Sequence of Peroxisome proliferator-activated receptor delta (Homo sapiens) (Q03181 whole entry, looked up): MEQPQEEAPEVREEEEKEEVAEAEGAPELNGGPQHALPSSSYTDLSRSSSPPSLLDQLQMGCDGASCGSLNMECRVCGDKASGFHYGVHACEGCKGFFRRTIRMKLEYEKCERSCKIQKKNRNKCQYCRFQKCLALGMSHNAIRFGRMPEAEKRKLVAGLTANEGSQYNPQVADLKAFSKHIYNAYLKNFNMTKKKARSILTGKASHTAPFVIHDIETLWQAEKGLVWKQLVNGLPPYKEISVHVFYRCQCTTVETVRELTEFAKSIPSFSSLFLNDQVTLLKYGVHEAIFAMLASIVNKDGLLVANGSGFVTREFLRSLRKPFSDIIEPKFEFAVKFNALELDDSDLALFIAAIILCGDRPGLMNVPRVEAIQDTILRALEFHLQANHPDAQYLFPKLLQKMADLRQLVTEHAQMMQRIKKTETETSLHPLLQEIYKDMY
Summary of the method: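 Agonist L165041 (300 nM final) added with compound to PPARd-bla HEK293H UAS-bla reporter cells; 17 h incubation at 37 C. Read-out: LiveBLAzer FRET substrate, 2 h at room temperature, fluorescence intensity.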

[13] = qHTS assay to identify small molecule agonists of the farnesoid-X-receptor (FXR) signaling pathway - cell viability counter screen (AID 743218); further: nearly all actives have a fitted effect of over 45% in size
Summary of the method: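 Viability counter screen in the same wells: CellTiter-Glo luminescence, 30 min room-temperature incubation, measured after the beta-lactamase read. Cells were GeneBLAzer FXR-UAS-bla HEK 293T, compound-treated 16 h at 37C.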

[14] = biological target: Peroxisome proliferator-activated receptor delta (Homo sapiens) (UniProt Q03181); assay: qHTS assay to identify small molecule agonists of the peroxisome proliferator-activated receptor delta (PPARd) signaling pathway (AID 743212; calls by dose curve)
Summary of the method: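 Steps: seed PPARd-bla HEK293H cells; incubate 5 h, 37 C, 5% CO2; add compounds in DMSO; incubate, 37 C; add LiveBLAzer B/G FRET substrate; hold 2 h at room temperature; measure fluorescence.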

[15] = biological target: Bile acid receptor (Homo sapiens) (UniProt Q96RI1); assay: qHTS assay to identify small molecule antagonists of the farnesoid-X-receptor (FXR) signaling pathway (AID 743217; active means well fitted inhibition curve with a large enough effect in the signal ratio in the repeat runs, not every such curve was filed as active; the % refers to the signal ratio)
Sequence of Bile acid receptor (Homo sapiens) (Q96RI1 whole entry, looked up): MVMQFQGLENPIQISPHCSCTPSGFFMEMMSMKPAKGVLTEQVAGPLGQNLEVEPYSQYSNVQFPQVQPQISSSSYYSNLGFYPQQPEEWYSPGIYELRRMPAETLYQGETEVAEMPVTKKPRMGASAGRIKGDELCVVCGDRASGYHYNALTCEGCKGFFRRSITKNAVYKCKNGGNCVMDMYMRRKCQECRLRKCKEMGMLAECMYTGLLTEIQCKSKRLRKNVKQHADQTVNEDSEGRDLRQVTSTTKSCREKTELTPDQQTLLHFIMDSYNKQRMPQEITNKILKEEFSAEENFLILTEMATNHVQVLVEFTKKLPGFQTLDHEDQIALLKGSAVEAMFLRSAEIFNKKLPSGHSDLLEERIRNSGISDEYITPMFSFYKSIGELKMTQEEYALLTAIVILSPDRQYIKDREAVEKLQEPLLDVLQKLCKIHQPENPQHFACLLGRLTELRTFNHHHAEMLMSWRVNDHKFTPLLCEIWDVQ
Summary of the method: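 Antagonist mode: chenodeoxycholic acid at 50 uM final stimulates a UAS-driven beta-lactamase reporter in HEK 293T FXR-bla cells during 16 h, 37C compound exposure. Read-out is FRET substrate fluorescence after 2 h at room temperature.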

[16] = biological target: Bile acid receptor (Homo sapiens) (UniProt Q96RI1); assay: qHTS assay to identify small molecule agonists of the farnesoid-X-receptor (FXR) signaling pathway (AID 743220; active means well fitted activation curve with a large enough effect in the signal ratio in the repeat runs, not every such curve was filed as active; the % refers to the signal ratio)
Summary of the method: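 FXR-UAS-bla HEK 293T cells carrying a UAS-driven beta-lactamase reporter were plated for 5 h at 37C/5% CO2, then exposed to DMSO-dissolved Tox21 10K compounds for 16 h at 37C. A LiveBLAzer B/G FRET substrate was loaded for 2 h at room temperature before fluorescence reading.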

[17] = biological target: Vitamin D3 receptor (Homo sapiens) (UniProt P11473); assay: qHTS assay to identify small molecule agonists of the vitamin D receptor (VDR) signaling pathway (AID 743222; calls by dose curve)
Sequence of Vitamin D3 receptor (Homo sapiens) (P11473 whole entry, looked up): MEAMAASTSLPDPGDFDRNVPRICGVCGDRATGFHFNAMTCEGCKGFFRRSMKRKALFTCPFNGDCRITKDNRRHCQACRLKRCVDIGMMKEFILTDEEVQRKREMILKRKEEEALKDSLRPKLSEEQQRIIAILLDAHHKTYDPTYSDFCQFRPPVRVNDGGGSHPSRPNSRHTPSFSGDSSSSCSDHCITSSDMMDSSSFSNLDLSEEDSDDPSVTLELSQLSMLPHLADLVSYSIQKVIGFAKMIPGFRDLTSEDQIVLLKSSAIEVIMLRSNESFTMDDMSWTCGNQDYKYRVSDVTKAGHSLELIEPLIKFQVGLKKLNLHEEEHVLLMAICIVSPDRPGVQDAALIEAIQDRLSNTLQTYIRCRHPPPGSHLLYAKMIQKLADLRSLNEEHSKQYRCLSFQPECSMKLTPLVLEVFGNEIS
Summary of the method: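 Agonist mode, beta-lactamase reporter: fluorescence from LiveBLAzer B/G FRET substrate (2 h, room temperature) read after 16 h compound treatment at 37 C of VDR-bla cells, which were pre-incubated 4 h after seeding.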

[18] = biological target: Vitamin D3 receptor (Homo sapiens) (UniProt P11473); assay: qHTS assay to identify small molecule antagonists of the vitamin D receptor (VDR) signaling pathway (AID 743223; active means well fitted inhibition curve with a large enough effect in the signal ratio in the repeat runs, not every such curve was filed as active; the % refers to the signal ratio)
Summary of the method: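 VDR-bla cells were plated, incubated 4 h at 37C, then given compound and 1alpha,25-dihydroxyvitamin D3 (3 nM final). After 16 h at 37C, LiveBLAzer B/G FRET substrate was added for 2 h at room temperature and fluorescence read.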

[19] = qHTS assay for small molecule agonists of the antioxidant response element (ARE) signaling pathway (AID 743202; active means well fitted activation curve with a large enough effect in the signal ratio in the repeat runs, not every such curve was filed as active; the % refers to the signal ratio)
Summary of the method: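 Beta-lactamase reporter activity, read as fluorescence intensity, reflects ARE/Nrf2 pathway induction in HepG2 cells after 16 h compound exposure at 37 C; substrate loading was 2 h at room temperature.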

[20] = biological target: Peroxisome proliferator-activated receptor gamma (Homo sapiens) (UniProt P37231); assay: qHTS assay to identify small molecule antagonists of the peroxisome proliferator-activated receptor gamma (PPARg) signaling pathway (AID 743191; calls by dose curve; further: series mostly up to about 63 µM; nearly all actives have a fitted effect of over 30% in size)
Summary of the method: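 Beta-lactamase reporter under UAS control in HEK293H PPARg-bla cells; compound treatment 17 h at 37C. Read-out: fluorescence intensity after 1 h room-temperature incubation with LiveBLAzer B/G FRET substrate.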
On the % scale 0 is the no-effect control and ±100 the full control effect.

C[C@H]1O[C@@H](n2cc(F)c(=O)[nH]c2=O)[C@H](O)[C@@H]1O
inactive: Potency [1] | Potency [2] | Potency [3] | outcome [4] | Potency [5] | outcome [6] | outcome [7] | outcome [8] | Potency [9] | Potency [10] | Potency [11]

O=S(=O)(O)c1ccccc1O
inactive: Potency [1] | Potency [2] | Potency [3] | outcome [4] | Potency [5] | outcome [6] | outcome [7] | outcome [8] | Potency [9] | Potency [10] | outcome [12] | outcome [13] | Potency [11]

Nc1cc(N)cc(C(=O)O)c1
inactive: Potency [1] | Potency [2] | Potency [3] | outcome [4] | Potency [5] | outcome [6] | outcome [7] | outcome [8] | Potency [9] | outcome [14] | Potency [10] | outcome [12] | outcome [15] | outcome [16] | Potency [11] | outcome [17] | outcome [18]

NC(=S)Nc1cccc2ccccc12
inactive: activity change, negative = cytotoxicity [1] 1.26% [at 8.47 µM] | activation [2] 0.499% [at 8.47 µM] | viability change, negative = cytotoxic [3] 1.55% [at 8.47 µM] | activation [4] -10.4% [at 7.08 µM] | activity change, negative = cytotoxicity [5] 9.83% [at 5.95 µM] | activation [19] -5.35% [at 8.36 µM] | viability change, negative = cytotoxic [6] 10% [at 8.36 µM] | activity change, negative = cytotoxicity [7] -5.69% [at 5.95 µM] | activity change, negative = cytotoxicity [9] -1.16% [at 5.95 µM] | activation [14] -6.49% [at 5.95 µM] | viability change, negative = cytotoxic [10] 5.98% [at 6.26 µM] | ratio activity, negative = inhibition [12] -0.221% [at 6.26 µM] | activity change, negative = cytotoxicity [11] 8.25% [at 5.95 µM] | activity change, negative = inhibition [18] -15.5% [at 6.95 µM]

COc1cc(C(=O)N2CCOCC2)cc(OC)c1OC
inactive: Potency [1] | Potency [2] | Potency [3] | outcome [4] | Potency [5] | Potency [19] | outcome [6] | outcome [7] | outcome [8] | Potency [9] | Potency [10] | outcome [13] | Potency [11] | outcome [17] | outcome [18]

C1C2OC2C2C1C1CC2C2OC12 (stereo not drawn)
inactive: Potency [1] | Potency [2] | Potency [3] | outcome [4] | Potency [5] | Potency [19] | outcome [6] | outcome [7] | outcome [8] | Potency [10] | outcome [13] | Potency [11] | outcome [17]

CCC(C(=O)NC(N)=O)c1ccccc1 (stereo not drawn)
inactive: Potency [1] | Potency [2] | Potency [3] | outcome [4] | Potency [5] | outcome [7] | outcome [8] | Potency [9] | outcome [14] | Potency [10] | outcome [15] | outcome [13] | outcome [16] | Potency [11]

CCC(=O)Nc1cccc(N)c1
inactive: Potency [1] | Potency [2] | Potency [3] | outcome [4] | Potency [5] | outcome [6] | outcome [7] | outcome [8] | Potency [9] | outcome [14] | Potency [10] | outcome [12] | Potency [11] | outcome [17] | outcome [18]

CC(C)=CCC/C(C)=C/C(=O)O
inactive: Potency [1] | Potency [2] | Potency [3] | Potency [5] | Potency [19] | outcome [6] | outcome [7] | outcome [8] | Potency [10] | outcome [13] | Potency [11]

CCCCCOC(=O)Nc1nc(=O)n([C@@H]2O[C@H](C)[C@@H](O)[C@H]2O)cc1F
inactive: Potency [1] | Potency [2] | Potency [3] | outcome [4] | Potency [19] | outcome [6] | outcome [7] | outcome [8] | Potency [9] | outcome [14] | Potency [10] | outcome [13] | Potency [11] | outcome [18]

CC(C)c1cccc(C(C)C)c1N
inactive: Potency [1] | Potency [2] | outcome [4] | outcome [20] | Potency [5] | Potency [19] | outcome [6] | outcome [7] | outcome [8] | Potency [9] | outcome [14] | Potency [10] | outcome [12] | outcome [13] | Potency [11] | outcome [17] | outcome [18]

C1CCCCCCCCCCC1
inactive: Potency [1] | Potency [2] | Potency [3] | Potency [5] | Potency [19] | outcome [6] | outcome [7] | outcome [8] | outcome [14] | Potency [10] | outcome [12] | outcome [13] | Potency [11] | outcome [17] | outcome [18]

Fc1ccccc1-c1ccccc1
inactive: Potency [1] | Potency [2] | Potency [3] | outcome [4] | outcome [6] | outcome [7] | outcome [8] | Potency [9] | outcome [14] | Potency [10] | outcome [12] | Potency [11] | outcome [17] | outcome [18]

NS(=O)(=O)c1cc(C2(O)NC(=O)c3ccccc32)ccc1Cl (stereo not drawn)
inactive: Potency [1] | Potency [2] | Potency [3] | outcome [4] | Potency [19] | outcome [6] | outcome [7] | outcome [8] | Potency [9] | outcome [14] | Potency [10] | outcome [12] | outcome [15] | outcome [16] | Potency [11] | outcome [18]

CCCOCC(C)OCC(C)O (stereo not drawn)
inactive: Potency [1] | Potency [2] | Potency [3] | Potency [5] | outcome [6] | outcome [7] | outcome [8] | Potency [9] | Potency [10] | outcome [15] | outcome [13] | outcome [16] | Potency [11] | outcome [18]
